Data taken from article PMC11062922 (Nature Chemical Biology, 2023).
Where two headings read alike, the source gives them in different places.

What was measured:
TNK1 = settings: read-out: apparent Kd, n = 1
TTK = settings: read-out: apparent Kd, n = 1
[1] = compound concentrations:100 nM and 1000 nM (sheet 'Lestaurtinib' of Supplementary Table 1),run:Lestaurtinib_02437_R3,Plate:MR007
[2] = compound concentrations:100 nM and 1000 nM (sheet 'Lestaurtinib' of Supplementary Table 1),run:Lestaurtinib_02438_R2,Plate:MR008
[3] = compound concentrations:100 nM and 1000 nM (sheet 'Lestaurtinib' of Supplementary Table 1),run:Lestaurtinib_02496_R2,Plate:MR013
[4] = compound concentrations:100 nM and 1000 nM (sheet 'Lestaurtinib' of Supplementary Table 1),run:Lestaurtinib_02566_R1,Plate:MR014
[5] = compound concentrations:100 nM and 1000 nM (sheet 'Lestaurtinib' of Supplementary Table 1),run:Lestaurtinib_02566_R2,Plate:MR014
[6] = compound concentrations:100 nM and 1000 nM (sheet 'Lestaurtinib' of Supplementary Table 1),run:Lestaurtinib_02566_R3,Plate:MR014
[7] = compound concentrations:100 nM and 1000 nM (sheet 'Lestaurtinib' of Supplementary Table 1),run:Lestaurtinib_02572_R2,Plate:MR015
[8] = compound concentrations:100 nM and 1000 nM (sheet 'Lestaurtinib' of Supplementary Table 1),run:Lestaurtinib_02577_R3,Plate:MR016
[9] = compound concentrations:100 nM and 1000 nM (sheet 'Lestaurtinib' of Supplementary Table 1),run:Lestaurtinib_02606_R3,Plate:MR019
[10] = compound concentrations:100 nM and 1000 nM (sheet 'Lestaurtinib' of Supplementary Table 1),run:Lestaurtinib_02624_R1,Plate:MR020
[11] = compound concentrations:100 nM and 1000 nM (sheet 'Lestaurtinib' of Supplementary Table 1),run:Lestaurtinib_02624_R3,Plate:MR020
[12] = compound concentrations:100 nM and 1000 nM (sheet 'Lestaurtinib' of Supplementary Table 1),run:Lestaurtinib_02724_R1,Plate:MR021
[13] = compound concentrations:100 nM and 1000 nM (sheet 'Lestaurtinib' of Supplementary Table 1),run:Lestaurtinib_02748_R2,Plate:MR024
[14] = compound concentrations:100 nM and 1000 nM (sheet 'Lestaurtinib' of Supplementary Table 1),run:Lestaurtinib_02752_R2,Plate:MR025
[15] = compound concentrations:100 nM and 1000 nM (sheet 'Lestaurtinib' of Supplementary Table 1),run:Lestaurtinib_02765_R2,Plate:MR026
[16] = compound concentrations:100 nM and 1000 nM (sheet 'Lestaurtinib' of Supplementary Table 1),run:Lestaurtinib_02765_R3,Plate:MR026
[17] = compound concentrations:100 nM and 1000 nM (sheet 'Lestaurtinib' of Supplementary Table 1),run:Lestaurtinib_02768_R2,Plate:MR028
[18] = compound concentrations:100 nM and 1000 nM (sheet 'Lestaurtinib' of Supplementary Table 1),run:Lestaurtinib_02795_R3,Plate:MR022
[19] = compound concentrations:100 nM and 1000 nM (sheet 'Lestaurtinib' of Supplementary Table 1),run:Lestaurtinib_02802_R1,Plate:MR029
[20] = compound concentrations:100 nM and 1000 nM (sheet 'Lestaurtinib' of Supplementary Table 1),run:Lestaurtinib_03260_R1,Plate:MR033
[21] = compound concentrations:100 nM and 1000 nM (sheet 'Lestaurtinib' of Supplementary Table 1),run:Lestaurtinib_03260_R2,Plate:MR033

Substance: Lestaurtinib
- potency estimated from few doses (TNK1; [1]): 15.8 nM
- potency estimated from few doses (TNK1; [2]): 65.4 nM
- potency estimated from few doses (TNK1; compound concentrations:100 nM and 1000 nM (sheet 'Lestaurtinib' of Supplementary Table 1),run:Lestaurtinib_02438_R3,Plate:MR008): 71.3 nM
- potency estimated from few doses (TNK1; compound concentrations:100 nM and 1000 nM (sheet 'Lestaurtinib' of Supplementary Table 1),run:Lestaurtinib_02443_R3,Plate:MR009): 143 nM
- potency estimated from few doses (TNK1; compound concentrations:100 nM and 1000 nM (sheet 'Lestaurtinib' of Supplementary Table 1),run:Lestaurtinib_02473_R2,Plate:MR010): 98.6 nM
- potency estimated from few doses (TNK1; compound concentrations:100 nM and 1000 nM (sheet 'Lestaurtinib' of Supplementary Table 1),run:Lestaurtinib_02482_R3,Plate:MR011): 222 nM
- potency estimated from few doses (TNK1; compound concentrations:100 nM and 1000 nM (sheet 'Lestaurtinib' of Supplementary Table 1),run:Lestaurtinib_02487_R3,Plate:MR012): 81.8 nM
- potency estimated from few doses (TNK1; [3]): 95.2 nM
- potency estimated from few doses (TNK1; [4]): 250 nM
- potency estimated from few doses (TNK1; [5]): 221 nM
- potency estimated from few doses (TNK1; [6]): 208 nM
- potency estimated from few doses (TNK1; [7]): 53.4 nM
- potency estimated from few doses (TNK1; compound concentrations:100 nM and 1000 nM (sheet 'Lestaurtinib' of Supplementary Table 1),run:Lestaurtinib_02577_R1,Plate:MR016): 240 nM
- potency estimated from few doses (TNK1; [8]): 209 nM
- potency estimated from few doses (TNK1; compound concentrations:100 nM and 1000 nM (sheet 'Lestaurtinib' of Supplementary Table 1),run:Lestaurtinib_02584_R3,Plate:MR017): 220 nM
- potency estimated from few doses (TNK1; compound concentrations:100 nM and 1000 nM (sheet 'Lestaurtinib' of Supplementary Table 1),run:Lestaurtinib_02606_R2,Plate:MR019): 45.1 nM
- potency estimated from few doses (TNK1; [9]): 274 nM
- potency estimated from few doses (TNK1; [10]): 219 nM
- potency estimated from few doses (TNK1; [11]): 91.7 nM
- potency estimated from few doses (TNK1; [12]): 256 nM
- potency estimated from few doses (TNK1; compound concentrations:100 nM and 1000 nM (sheet 'Lestaurtinib' of Supplementary Table 1),run:Lestaurtinib_02724_R3,Plate:MR021): 60 nM
- potency estimated from few doses (TNK1; [13]): 97 nM
- potency estimated from few doses (TNK1; compound concentrations:100 nM and 1000 nM (sheet 'Lestaurtinib' of Supplementary Table 1),run:Lestaurtinib_02752_R1,Plate:MR025): 245 nM
- potency estimated from few doses (TNK1; [14]): 209 nM
- potency estimated from few doses (TNK1; compound concentrations:100 nM and 1000 nM (sheet 'Lestaurtinib' of Supplementary Table 1),run:Lestaurtinib_02752_R3,Plate:MR025): 208 nM
- potency estimated from few doses (TNK1; compound concentrations:100 nM and 1000 nM (sheet 'Lestaurtinib' of Supplementary Table 1),run:Lestaurtinib_02765_R1,Plate:MR026): 352 nM
- potency estimated from few doses (TNK1; [15]): 275 nM
- potency estimated from few doses (TNK1; [16]): 357 nM
- potency estimated from few doses (TNK1; compound concentrations:100 nM and 1000 nM (sheet 'Lestaurtinib' of Supplementary Table 1),run:Lestaurtinib_02766_R2,Plate:MR027): 20.7 nM
- potency estimated from few doses (TNK1; compound concentrations:100 nM and 1000 nM (sheet 'Lestaurtinib' of Supplementary Table 1),run:Lestaurtinib_02766_R3,Plate:MR027): 55.7 nM
- potency estimated from few doses (TNK1; [17]): 79.2 nM
- potency estimated from few doses (TNK1; compound concentrations:100 nM and 1000 nM (sheet 'Lestaurtinib' of Supplementary Table 1),run:Lestaurtinib_02768_R3,Plate:MR028): 115 nM
- potency estimated from few doses (TNK1; [18]): 213 nM
- potency estimated from few doses (TNK1; [19]): 81.9 nM
- potency estimated from few doses (TNK1; compound concentrations:100 nM and 1000 nM (sheet 'Lestaurtinib' of Supplementary Table 1),run:Lestaurtinib_03172_R2,Plate:MR031): 211 nM
- potency estimated from few doses (TNK1; compound concentrations:100 nM and 1000 nM (sheet 'Lestaurtinib' of Supplementary Table 1),run:Lestaurtinib_03172_R3,Plate:MR031): 85.4 nM
- potency estimated from few doses (TNK1; compound concentrations:100 nM and 1000 nM (sheet 'Lestaurtinib' of Supplementary Table 1),run:Lestaurtinib_03252_R1,Plate:MR032): 243 nM
- potency estimated from few doses (TNK1; [20]): 279 nM
- potency estimated from few doses (TNK1; [21]): 258 nM
- potency estimated from few doses (TTK; compound concentrations:100 nM and 1000 nM (sheet 'Lestaurtinib' of Supplementary Table 1),run:Lestaurtinib_02339_R1,Plate:MR001): 1930 nM
- potency estimated from few doses (TTK; compound concentrations:100 nM and 1000 nM (sheet 'Lestaurtinib' of Supplementary Table 1),run:Lestaurtinib_02339_R2,Plate:MR001): 812 nM
- potency estimated from few doses (TTK; compound concentrations:100 nM and 1000 nM (sheet 'Lestaurtinib' of Supplementary Table 1),run:Lestaurtinib_02364_R2,Plate:MR002): 1820 nM
- potency estimated from few doses (TTK; compound concentrations:100 nM and 1000 nM (sheet 'Lestaurtinib' of Supplementary Table 1),run:Lestaurtinib_02364_R3,Plate:MR002): 1130 nM
- potency estimated from few doses (TTK; compound concentrations:100 nM and 1000 nM (sheet 'Lestaurtinib' of Supplementary Table 1),run:Lestaurtinib_02367_R1,Plate:MR003): 172 nM
- potency estimated from few doses (TTK; compound concentrations:100 nM and 1000 nM (sheet 'Lestaurtinib' of Supplementary Table 1),run:Lestaurtinib_02367_R2,Plate:MR003): 2190 nM
- potency estimated from few doses (TTK; compound concentrations:100 nM and 1000 nM (sheet 'Lestaurtinib' of Supplementary Table 1),run:Lestaurtinib_02422_R1,Plate:MR006): 786 nM
- potency estimated from few doses (TTK; compound concentrations:100 nM and 1000 nM (sheet 'Lestaurtinib' of Supplementary Table 1),run:Lestaurtinib_02422_R2,Plate:MR006): 1690 nM
- potency estimated from few doses (TTK; compound concentrations:100 nM and 1000 nM (sheet 'Lestaurtinib' of Supplementary Table 1),run:Lestaurtinib_02422_R3,Plate:MR006): 1630 nM
- potency estimated from few doses (TTK; compound concentrations:100 nM and 1000 nM (sheet 'Lestaurtinib' of Supplementary Table 1),run:Lestaurtinib_02437_R1,Plate:MR007): 94.9 nM
- potency estimated from few doses (TTK; [1]): 1430 nM
- potency estimated from few doses (TTK; compound concentrations:100 nM and 1000 nM (sheet 'Lestaurtinib' of Supplementary Table 1),run:Lestaurtinib_02438_R1,Plate:MR008): 800 nM
- potency estimated from few doses (TTK; [2]): 1970 nM
- potency estimated from few doses (TTK; compound concentrations:100 nM and 1000 nM (sheet 'Lestaurtinib' of Supplementary Table 1),run:Lestaurtinib_02443_R1,Plate:MR009): 1400 nM
- potency estimated from few doses (TTK; compound concentrations:100 nM and 1000 nM (sheet 'Lestaurtinib' of Supplementary Table 1),run:Lestaurtinib_02473_R1,Plate:MR010): 950 nM
- potency estimated from few doses (TTK; compound concentrations:100 nM and 1000 nM (sheet 'Lestaurtinib' of Supplementary Table 1),run:Lestaurtinib_02496_R1,Plate:MR013): 1370 nM
- potency estimated from few doses (TTK; [3]): 1410 nM
- potency estimated from few doses (TTK; [4]): 936 nM
- potency estimated from few doses (TTK; [5]): 821 nM
- potency estimated from few doses (TTK; [6]): 717 nM
- potency estimated from few doses (TTK; [7]): 1840 nM
- potency estimated from few doses (TTK; compound concentrations:100 nM and 1000 nM (sheet 'Lestaurtinib' of Supplementary Table 1),run:Lestaurtinib_02572_R3,Plate:MR015): 1440 nM
- potency estimated from few doses (TTK; [8]): 1700 nM
- potency estimated from few doses (TTK; compound concentrations:100 nM and 1000 nM (sheet 'Lestaurtinib' of Supplementary Table 1),run:Lestaurtinib_02601_R1,Plate:MR018): 1370 nM
- potency estimated from few doses (TTK; compound concentrations:100 nM and 1000 nM (sheet 'Lestaurtinib' of Supplementary Table 1),run:Lestaurtinib_02601_R2,Plate:MR018): 1620 nM
- potency estimated from few doses (TTK; compound concentrations:100 nM and 1000 nM (sheet 'Lestaurtinib' of Supplementary Table 1),run:Lestaurtinib_02601_R3,Plate:MR018): 1610 nM
- potency estimated from few doses (TTK; [9]): 1510 nM
- potency estimated from few doses (TTK; [10]): 1430 nM
- potency estimated from few doses (TTK; compound concentrations:100 nM and 1000 nM (sheet 'Lestaurtinib' of Supplementary Table 1),run:Lestaurtinib_02624_R2,Plate:MR020): 1760 nM
- potency estimated from few doses (TTK; [11]): 1430 nM
- potency estimated from few doses (TTK; [12]): 1210 nM
- potency estimated from few doses (TTK; compound concentrations:100 nM and 1000 nM (sheet 'Lestaurtinib' of Supplementary Table 1),run:Lestaurtinib_02741_R1,Plate:MR023): 1340 nM
- potency estimated from few doses (TTK; compound concentrations:100 nM and 1000 nM (sheet 'Lestaurtinib' of Supplementary Table 1),run:Lestaurtinib_02741_R2,Plate:MR023): 998 nM
- potency estimated from few doses (TTK; [13]): 1150 nM
- potency estimated from few doses (TTK; compound concentrations:100 nM and 1000 nM (sheet 'Lestaurtinib' of Supplementary Table 1),run:Lestaurtinib_02748_R3,Plate:MR024): 1440 nM
- potency estimated from few doses (TTK; [14]): 1240 nM
- potency estimated from few doses (TTK; [15]): 1440 nM
- potency estimated from few doses (TTK; [16]): 907 nM
- potency estimated from few doses (TTK; compound concentrations:100 nM and 1000 nM (sheet 'Lestaurtinib' of Supplementary Table 1),run:Lestaurtinib_02768_R1,Plate:MR028): 2150 nM
- potency estimated from few doses (TTK; [17]): 2240 nM
- potency estimated from few doses (TTK; compound concentrations:100 nM and 1000 nM (sheet 'Lestaurtinib' of Supplementary Table 1),run:Lestaurtinib_02795_R1,Plate:MR022): 1410 nM
- potency estimated from few doses (TTK; [18]): 750 nM
- potency estimated from few doses (TTK; [19]): 996 nM
- potency estimated from few doses (TTK; compound concentrations:100 nM and 1000 nM (sheet 'Lestaurtinib' of Supplementary Table 1),run:Lestaurtinib_02802_R2,Plate:MR029): 924 nM
- potency estimated from few doses (TTK; compound concentrations:100 nM and 1000 nM (sheet 'Lestaurtinib' of Supplementary Table 1),run:Lestaurtinib_02802_R3,Plate:MR029): 1410 nM
- potency estimated from few doses (TTK; compound concentrations:100 nM and 1000 nM (sheet 'Lestaurtinib' of Supplementary Table 1),run:Lestaurtinib_02896_R3,Plate:MR030): 953 nM
- potency estimated from few doses (TTK; compound concentrations:100 nM and 1000 nM (sheet 'Lestaurtinib' of Supplementary Table 1),run:Lestaurtinib_03252_R2,Plate:MR032): 1310 nM
- potency estimated from few doses (TTK; [20]): 896 nM
- potency estimated from few doses (TTK; [21]): 1540 nM
- potency estimated from few doses (TTK; compound concentrations:100 nM and 1000 nM (sheet 'Lestaurtinib' of Supplementary Table 1),run:Lestaurtinib_03260_R3,Plate:MR033): 806 nM
